Screen size: about 340,000 compounds; about 3,400 (1%) were called active. This excerpt belongs to a sample that is enriched for actives. Values without a mark were called inactive.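 How the source made its calls: active means inhibition above the mean over all tested compounds plus 3 SD (cut at about 4.2% in these data); inactive means the rest.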

Sequence of Nuclear receptor subfamily 0 group B member 1 (Homo sapiens) (P51843 207-470 limits assumed): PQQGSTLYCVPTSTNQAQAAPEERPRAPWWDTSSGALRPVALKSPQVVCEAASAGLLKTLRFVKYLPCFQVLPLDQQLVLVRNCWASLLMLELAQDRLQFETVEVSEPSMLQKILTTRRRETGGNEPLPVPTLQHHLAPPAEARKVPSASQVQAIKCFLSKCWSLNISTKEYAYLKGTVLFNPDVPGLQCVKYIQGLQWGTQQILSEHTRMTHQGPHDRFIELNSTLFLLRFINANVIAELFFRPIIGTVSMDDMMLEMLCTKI

The experiment addresses Nuclear receptor subfamily 0 group B member 1 (Homo sapiens) (UniProt P51843). Kind of experiment: relief of DAX1 transcriptional repression – cell-based, HEK293, Gal4-DAX1, luciferase luminescence, primary screen (AID 504766).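 Further: 0% = DAX1-transfected cells with DMSO and 100% = empty-vector control cells with DMSO; inhibition shows as a rise in luminescence from relieved DAX1 repression.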 Conditions: HEK293 Gal4-DAX1 luciferase reporter, at 6.75 µM, stronger effect = higher value.
As a reminder, the inhibition is the drop in the measured response relative to a control, in per cent. For the molecule `CC12C(=O)N(n3cnnc3)C(=O)C1C1C=CC2C1` (configuration not stated), the inhibition was 5.77% (active). As to `COc1cc(C(=O)OCCCN2CCOCC2)cc(OC)c1OC`, the inhibition is 0.71%. `Cc1cc(C)cc(C(=O)NC(=S)Nc2ccc3[nH]c(=O)[nH]c3c2)c1`: the inhibition was -1.15%.

As to `O=C1CC[C@@H](C(=O)N2CSC[C@@H]2C(=O)Nc2ccc(C(F)(F)F)cc2)N1`, the inhibition is 0.12%. On to `Cn1c(CSCC(=O)Nc2ccccc2)nnc1SCc1ccccc1`, for which the inhibition was -0.77%. `COCCNc1ccc(-c2n[nH]c(=O)c3ccccc23)cc1[N+](=O)[O-]`: the inhibition is -1.07%. The result for `Nc1ccc(S(=O)(=O)NC(=O)c2ccccc2)cc1` reads 1.24%; that for `O=NN(CCCl)C(=O)NCCc1cccc[n+]1[O-]`, 0.77%.

Regarding `COc1ccc(N2C(=O)c3ccccc3NC2c2ccc(OC)c(CN3CCOCC3)c2)cc1` (configuration not stated), the inhibition is 3.5%.

As to `CC1=C(C)CC(C(=O)NC(C)CCc2ccccc2)C(C(=O)O)C1` (configuration not stated), the inhibition is 4.67% (active). The result for `COc1ccc(C=C2CCC3C(CCCC34OCCO4)C2=O)cc1` (configuration not stated) reads 1.37%; that for `CN(C)CCNc1ccc(-c2n[nH]c(=O)c3ccccc23)cc1[N+](=O)[O-]`, 4.46% (active); that for `CC1C(=O)N(Cc2cn(Cc3ccco3)nn2)CCS(=O)(=O)N1Cc1ccc(-c2cccc(CO)c2)cc1` (configuration not stated), 0.37%.

Consider `CC(=NNC(N)=O)C1CC2CCC1CC2` (configuration not stated), for which the inhibition is 0.34%. The value for `N/C(=N\OC(=O)c1ccc([N+](=O)[O-])cc1)c1ccccn1` was 0.14%. The value for `N#CC1=C(N)Oc2cc(N)ccc2C1c1ccccc1` (configuration not stated) was 0.38%; that for `C[C@@H]1CN([C@H](C)CO)C(=O)CCCn2nncc2CO[C@@H]1CN(C)S(=O)(=O)c1cccc(C#N)c1` was 2.66%; that for `Cc1ccc(S(=O)(=O)N2CCOCC2)cc1NC(=O)c1ccncc1` was 0.21%. With `Cc1ccc(C(=O)O/N=C(\N)c2ccccn2)cc1Cl`, the inhibition is -3.11%. In the case of `CCN(CC)C(=O)C1=C(C)N(Cc2ccccc2)C(=O)C(CC(=O)NC(c2ccccc2)c2ccccc2)C1` (configuration not stated), the inhibition was -0.09%.

Consider `O=C(Nc1ccc(N2CCOCC2)cc1)c1ccc2c(c1)OCO2`, for which the inhibition is 1.98%.

As for `N#Cc1ccsc1NC(=O)CN1CCN(S(=O)(=O)c2cc(Cl)ccc2Cl)CC1`, the inhibition was -0.1%.

For `CCC(=O)NC(=Nc1nc2ccccc2s1)NC(=O)CC`, the inhibition is 6.2% (active). The value for `CC1CN(C(=S)Nc2ccccc2F)CC(C)O1` (configuration not stated) was -0.08%; that for `Cc1ccc(NC(=O)CN(C)CC(=O)Nc2cccc(F)c2)cc1[N+](=O)[O-]` was -3.16%. With `CCn1c(CN2C(=O)CSc3ccccc32)n[nH]c1=S`, the inhibition is 7.22% (active). As for `Cc1ccc(Oc2nc3ccccc3n3c(C)nnc23)cc1`, the inhibition is -0.82%.

On to `O=C(OCc1ccccc1)N1CCC2CC1c1ccc(-c3ccc4c(c3)OCO4)cc12` (configuration not stated), for which the inhibition is 0.14%. For the molecule `c1ccc(-c2c[nH]c(-c3ccccc3)c2)cc1`, the inhibition is 4.28% (active). In the case of `NC1=CC(=O)C(=O)c2cccnc21`, the inhibition was -3.86%. With `COc1ccc(N)cc1NC(=O)CN1CCOCC1`, the inhibition is 1.8%. `NC(=S)NN=Cc1ccc(OC(=O)COc2cc(Cl)c(Cl)cc2Cl)cn1`: the inhibition is -2.71%. Take `Cc1nc2c(ncn2-c2ccccc2)c(=O)n1NC(=O)CN1CCCC1`: the inhibition was 8.39% (active). Regarding `COc1ccc(C(=O)OCC(=O)NCC2CCCO2)cc1[N+](=O)[O-]` (configuration not stated), the inhibition is 4.91% (active). Take `CCOc1ccc2sc(NS(=O)(=O)c3ccc(N)cc3)nc2c1`: the inhibition was 2.57%. For `O=C(CSc1ncn[nH]1)Nc1nc2c(F)c(F)c(F)cc2s1`, the inhibition was 0.83%. Turning to `N#Cc1c(NC(=O)C2CC(Cl)=CCC2C(=O)O)sc2c1CCCCC2` (configuration not stated), the inhibition was -0.39%. As for `O=C(c1ccco1)N1CCN(Cc2cccc(C(F)(F)F)c2)CC1`, the inhibition was 4.58% (active). For `CCN(CC)C(=O)Oc1ccc(Br)cc1C(=O)Nc1ccc(F)c(Cl)c1`, the inhibition is 4.68% (active). The value for `COc1ccc(C(=O)NC(=S)NC2CCCCC2)cc1` was 1.16%. The result for `CC1=C(C(=O)N2CCOCC2)CC(CC(=O)NCc2ccco2)C(=O)N1Cc1ccc(F)cc1` (configuration not stated) reads 1.82%; that for `C[C@@H]1CN([C@H](C)CO)C(=O)CCCn2nncc2CO[C@@H]1CN(C)C(=O)OCc1ccccc1`, 4.4% (active). The value for `CCOC(=O)C=Cc1ccc(C(=O)OCC)[nH]1` was -1.29%; that for `CC1(C)CC(=O)C/C(=N\NC(=O)c2cccs2)C1` was -0.39%; that for `O=C1[C@H]2[C@@H](c3ccc(C(F)(F)F)cc3)N[C@]3(CCCN(Cc4ccc(Cl)cc4)C3=O)[C@H]2C(=O)N1Cc1ccccc1` was -0.84%. For the molecule `O=C(c1ccc(F)cc1)n1cc(C(=S)N2CCOCC2)c2ccccc21`, the inhibition is 1.01%. For the molecule `CC(C)(C)NC(=O)c1cc(NC(=O)c2ccco2)cc(NC(=O)c2ccco2)c1`, the inhibition is -1.82%.

Turning to `C[C@H]1CN([C@@H](C)CO)C(=O)CCCn2cc(nn2)CO[C@@H]1CN(C)C(=O)Nc1ccccc1`, the inhibition is 1.03%. For `N#CCSc1ccccc1NC(=O)CN1C(=O)NC(CCc2ccccc2)C1=O` (configuration not stated), the inhibition is 2.57%.

For the molecule `COC(=O)C[C@H]1C[C@@H]2c3cc(N(C)C)ccc3O[C@@H]2[C@H](CO)O1`, the inhibition was 1.14%. `Cc1ccc([C@H]2C[C@H](O)[C@@H](n3cc(COC(=O)c4ccccc4)nn3)CN2CC2CCCCC2)cc1`: the inhibition was 2.07%. In the case of `N#CCCC(C#N)(c1cccnc1)N1CCOCC1` (configuration not stated), the inhibition was -0.32%. For `Cn1c(=O)n(C)c2cc(/C=N/NC(=O)c3cccc(Br)c3)ccc21`, the inhibition is -2.01%.

On to `Cc1ccccc1C#CC1=CC(=O)CC(C)(C)C1`, for which the inhibition was -0.14%.

In the case of `Cc1cc(C(F)(F)F)c(C#N)c(SCC(=O)NC2CC2)n1`, the inhibition was -0.39%. The result for `O=S1(=O)CCN(Cc2ccccc2Cl)CC1` reads 0.98%; that for `CC1=C(C(=O)N2CCOCC2)CC(CC(=O)NCCN2CCOCC2)C(=O)N1CCC1=CCCCC1` (configuration not stated), 1.93%; that for `Cc1cc(OCc2cc(C(=O)NCc3cc(C(C)C)no3)no2)cc(C)c1Cl`, 7.06% (active). The value for `CCc1cccc(CC)c1N1C(=O)CC(Sc2ccccc2N)C1=O` (configuration not stated) was 2.47%; that for `O=C(c1cccs1)N1C[C@H](n2cc(C3CC3)nn2)[C@@H](O)C[C@@H]1c1ccccc1` was 1.63%. With `O=C(CN1CCN(Cc2ccccc2)CC1)NC(c1ccccc1)c1ccccc1`, the inhibition is -1.74%. The result for `O=S(=O)(c1ccc(NC(=S)NN=C(C2CC2)C2CC2)cc1)N1CCOCC1` reads -0.03%. As to `CC(=O)Nc1cccc(-c2csc(Nc3cccc(C)n3)n2)c1`, the inhibition is 4.29% (active). The result for `COC(=O)/C(C#N)=C/c1occc1C` reads -0.79%; that for `O=C(CN1CCCSc2ccccc21)N1CCN(S(=O)(=O)c2ccccc2)CC1`, 0.49%; that for `CC(C)CC1C(=O)N(Cc2cn(CC3CCCCC3)nn2)CCS(=O)(=O)N1Cc1ccc(-c2ccc(Cl)cc2)cc1` (configuration not stated), 0.42%. The result for `CSc1ncccc1C(=O)N1CCCC(Nc2ccc(F)c(F)c2)C1` (configuration not stated) reads -0.54%. The value for `COc1ccc(OC)c(/C=C/C(=O)c2ccc3c(c2)OCO3)c1` was 5.49% (active). For the molecule `C[C@H](CO)N1C[C@H](C)[C@@H](CN(C)C(=O)c2cccc(F)c2)Oc2cc(-c3cncnc3)ccc2S1(=O)=O`, the inhibition was 1.05%. For `COc1ccc(-c2nnc(SC(C)C#N)o2)cc1` (configuration not stated), the inhibition was 4.68% (active). As for `CCOC(=O)C(=Cc1ccccc1)C(=O)c1ccccc1`, the inhibition is -1.17%.

In the case of `Cc1cc2c(c(=O)n1C)C(C(C)C)C(C#N)=C(N)O2` (configuration not stated), the inhibition is -0.55%.

For `Fc1cccc(Cc2noc(CN3CCN(c4cnccn4)CC3)n2)c1`, the inhibition is -1.08%.

Take `CCOC(=O)c1cc2c(nc1NC(=S)Nc1ccccc1)CC(C)(CC)OC2` (configuration not stated): the inhibition is 0.77%. The value for `O=[N+]([O-])c1cccc(/C=N/Nc2ncc(Br)cn2)c1` was 3.56%; that for `COc1ccc(NC(=O)C2COc3ccccc3O2)cc1` (configuration not stated) was 5.29% (active). In the case of `COc1cccc(OC)c1C(=O)N1CCN(Cc2ccccc2F)CC1`, the inhibition is 2.65%. As for `CN(C)S(=O)(=O)c1cccc(NC(=O)COc2ccc3ccccc3c2)c1`, the inhibition was -1.43%. On to `COc1ccc(NC(=O)CN2C(=O)NC(C)(c3ccccc3)C2=O)cn1` (configuration not stated), for which the inhibition was 1.1%.

Take `O=C(/C=C/c1cnc2ccccc2n1)NC1CCCCCC1`: the inhibition is 4.47% (active). As to `O=C(NCCCn1ccnc1)c1cc(Br)c(Br)s1`, the inhibition was 2.56%. The result for `CCN(CC)C(=O)CSc1ncnc2c1cnn2-c1ccccc1` reads 0.89%; that for `O=C(NC1CCCC1)c1cc(-c2ccccc2)on1`, 5.49% (active); that for `COC(=O)/C=C/C(=O)NCc1ccco1`, 1.74%. Turning to `COc1cc2c(cc1OC)C(=O)NCC(C)(C)O2`, the inhibition was 4.35% (active).

On to `O=C(NC1CCCCC1)c1cc(C2CC2)on1`, for which the inhibition is 1.17%. The result for `CSc1ncnc2c1ncn2CCCNCC1CCCCC1` reads -0.19%.

The values are drawn from PubChem BioAssay AID504766 (The Scripps Research Institute Molecular Screening Center, 2011).
